# Where “and” joins values, the source holds several entries; their conditions need not be identical. Identical values can stand only once. Results filed as inconclusive are left out. Entries that show only a call come without a potency. More than one record can exist for a structure, and the calls need not agree. Calls of active or inactive are those of the source. Calls follow the shape of the dose curve; as a rule, active = well fitted inhibition curve with a large enough effect in the repeat runs; inconclusive = weak or mixed curves; inactive = flat fitted curve, though single readings scatter.
# Biological target: Luciferin 4-monooxygenase (Photinus pyralis) (UniProt P08659)
# Sequence (P08659 whole entry, looked up): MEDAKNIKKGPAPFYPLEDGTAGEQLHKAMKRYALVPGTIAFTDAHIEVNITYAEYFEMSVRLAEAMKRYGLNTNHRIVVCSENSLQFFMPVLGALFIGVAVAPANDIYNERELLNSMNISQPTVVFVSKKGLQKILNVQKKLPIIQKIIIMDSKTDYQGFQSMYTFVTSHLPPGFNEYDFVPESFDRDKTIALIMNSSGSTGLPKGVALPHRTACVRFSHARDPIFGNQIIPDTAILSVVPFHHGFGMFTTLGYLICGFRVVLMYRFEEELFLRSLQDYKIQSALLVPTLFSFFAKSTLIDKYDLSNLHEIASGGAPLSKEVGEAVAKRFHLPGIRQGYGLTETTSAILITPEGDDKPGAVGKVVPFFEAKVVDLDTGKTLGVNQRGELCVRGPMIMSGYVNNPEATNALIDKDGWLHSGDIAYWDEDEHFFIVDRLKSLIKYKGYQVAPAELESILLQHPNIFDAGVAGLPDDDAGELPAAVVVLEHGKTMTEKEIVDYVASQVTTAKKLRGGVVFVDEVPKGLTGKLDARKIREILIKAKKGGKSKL
# Assay: qHTS assay to identify small molecule inhibitors of firefly luciferase (AID 1224835); also: nearly all actives have a fitted effect of over 25% in size
# Settings: purified P. pyralis luciferase, luminescence inhibition; series mostly up to 115 µM; activity change, negative = inhibition: at the top concentration
# Summary of the method: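 Biochemical qHTS: compounds run as interplate titrations against purified firefly enzyme, with D-luciferin and ATP each at its KM concentration. Light output recorded by CCD imaging.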
# Potency is read from the fitted curve at half-maximal effect.
Structure (SMILES),Potency,"activity change, negative = inhibition"
CC(=O)[O][Hg][c]1ccccc1,1.25 µM (active) and 3.99 µM (active) and 2.75 µM (active),
CCCC[n+]1ccc(C)cc1,20.3 µM (active) and inactive,
Cc1cc(Cl)ccc1OCC(=O)O,inactive,
Nc1ccc(-c2ccc(N)cc2)cc1,78.7 µM (active) and 28.1 µM (active),
CCNc1nc(Cl)nc(NCC)n1,inactive,
O=[N+]([O-])c1ccccc1O,inactive,
O=C(O)C(Cl)(Cl)Cl,inactive,
Cc1cc(-c2ccc(N)c(C)c2)ccc1N,36 µM (active) and 56.2 µM (active) and 63.3 µM (active),
O=P1(N(CCCl)CCCl)NCCCO1 (stereo not drawn),inactive,
CCOP(=S)(OCC)Oc1ccc2c(C)c(Cl)c(=O)oc2c1,inactive and 15.5 µM (active),
Oc1ccccc1-c1ccccc1,,-7.94% [at 52.9 µM] (inactive)
COCC(=O)N(c1c(C)cccc1C)C(C)C(=O)OC (stereo not drawn),inactive,
COc1ccccc1N,inactive,
OCCOc1ccccc1,inactive,
C[C@]12CCC(=O)C=C1CC[C@@H]1[C@@H]2CC[C@]2(C)C(=O)CC[C@@H]12,inactive,
O=C(O)CCl,inactive,
COP(=O)(OC)C(O)C(Cl)(Cl)Cl (stereo not drawn),inactive,
C1CCC(NC2CCCCC2)CC1,inactive,
CCn1cc[n+](C)c1C,inactive,
Cc1cc(Cl)ccc1N,inactive,
CCCCCCCCCCCC(=O)O,40 µM (active) and 57.6 µM (active) and 71 µM (active),
CCCCCC[n+]1ccccc1,inactive,
CCCCCCCCn1cc[n+](C)c1,inactive,
